Results on 40 molecules are retold here after PubChem BioAssay (NCI).

Molecules are shown by their SMILES. This is part of a sample that, as a whole, favours compounds with a hit. Of some 83,000 tested, about 20% had one in any assay.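 Single-dose data. Exposure time 48 hours. Values below 10 considered active.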 The source made the active and inactive calls.

One test concerns SF-539 CNS. Briefly: NCI-60 one-dose screen, 48 h (100 = growth as untreated, 0 = no growth, -100 = all killed). To be noted: 10 µM unless noted.
As to `ClCCN(CCCl)C(c1ccccc1)c1ccc(Cl)cc1` (stereo unspecified), the growth is 71.7% (inactive).

Regarding `CCCCn1cc(C(=O)/C(C#N)=C/c2cc3ccccc3nc2Cl)c2cc(OC)ccc21`, the growth was 89% (inactive).

In the case of `CCCCNCCc1ccccn1`, the growth is 109% (inactive).

As for `CC(=O)C1C(=O)N(C)C(=O)N(C)C1=O`, the growth is 92% (inactive).

On to `C[C@]12CC[C@@H]3C4=C(CC[C@H]3[C@@H]1CC[C@@H]2O)CC(=O)CC4`, for which the growth was 103% (inactive).

For `Oc1ccccc1OB(Oc1ccccc1O)N(CCCl)CCCl`, the growth is 63.2% (inactive).

Consider `NC(Cc1ccc2c(c1)OCO2)c1ccc2c(c1)OCO2` (stereo unspecified), for which the growth is 114% (inactive).

Take `COc1ccc(-c2ccc(OC)c(OC)c2OC)cc1`: the growth is 3.98% (active).

In the case of `CC[C@@]1(C2O[C@@H](C3O[C@@](O)(CC)[C@H](C)C[C@@H]3C)C[C@@H]2C)CC[C@H]([C@]2(C)CCC3(C[C@H](O)[C@@H](C)[C@@H]([C@H](C)[C@@H](OC)[C@H](C)C(=O)O)O3)O2)O1` (stereo partly specified), the growth was 12.6% (inactive).

Turning to `CC1(C)N=C(N)N=C(N)N1c1ccc(CCCCc2ccc(S(=O)(=O)F)cc2)c(Cl)c1`, the growth is 22.9% (inactive).

`COc1ccc(C2=NN(c3ccccc3)C(c3sc(N(CCCl)CCCl)nc3Cl)C2)cc1` (stereo unspecified): the growth is 104% (inactive).

Turning to `N#CC1c2ccccc2C=CN1C(=O)c1ccc(N(CCCl)CCCl)cc1` (stereo unspecified), the growth is 101% (inactive).

Consider `CSc1ccccc1NP1(=O)OCC(C)([N+](=O)[O-])CO1` (stereo unspecified), for which the growth is 91.4% (inactive).

Turning to `Cc1ccc(N)cc1[As]=[As]c1cc(N)ccc1C` (stereo unspecified), the growth was -94.5% (active).

`C/C(=N/OC(=O)N(C)C)c1cc(Cl)ccc1Cl`: the growth is 103% (inactive).

On to `CCC(C)[C@H]1O[C@]2(C=C[C@@H]1C)C[C@@H]1C[C@@H](C/C=C(\C)[C@@H](OC3C[C@H](OC)C(O[C@H]4C[C@H](OC)[C@@H](O)[C@H](C)O4)[C@H](C)O3)[C@@H](C)/C=C/C=C3\CO[C@@H]4[C@H](O)C(C)=C[C@@H](C(=O)O1)[C@]34O)O2` (stereo partly specified), for which the growth is -71.6% (active).

Regarding `CC1(C)N=C(N)N=C(N)N1c1ccc(CCCCc2ccc(S(=O)(=O)F)cc2)cc1`, the growth is 28.6% (inactive).

For the molecule `O=S(=O)(O)c1ccc(-c2ccc([As](=O)(O)O)cc2)cc1`, the growth was 105% (inactive).

As for `O=C1NC(=O)C(CN2C(=O)C3(c4ccccc42)[C@H](Cl)C(=O)N3c2ccccc2)C(=O)N1` (stereo partly specified), the growth is 74.1% (inactive).

On to `O=[N+]([O-])c1cc([N+](=O)[O-])c(Cl)c(Cl)c1Cl`, for which the growth was 11.6% (inactive).

For `C=CCC1(CC)C(=O)NC(=S)NC1=O`, the growth is 98.3% (inactive).

For `C/C(=N/OC(=O)N(C)C)c1ccc(Cl)cc1Cl`, the growth was 95.9% (inactive).

In the case of `CCC[CH2][Sn]([CH2]CCC)([CH2]CCC)[O]C(=O)CC`, the growth is -85.1% (active).

As for `O=C(NCc1ccc([N+](=O)[O-])cc1)Nc1ccc(S(=O)(=O)F)cc1`, the growth is 88.3% (inactive).

For `n1nc(-c2nonc2-c2nn[nH]n2)n[nH]1`, the growth is 115% (inactive).

Take `CNC(=O)Oc1ccccc1-c1ccccc1`: the growth is 104% (inactive).

In the case of `CC1(C)N=C(N)N=C(N)N1c1ccc(OCCCCOc2ccc(S(=O)(=O)F)cc2)c(Cl)c1`, the growth is 12.2% (inactive).

For `CCCCOC(=O)c1ccccc1C(=O)O.CCCCOC(=O)c1ccccc1C(=O)O.[Cu+2]`, the growth was 111% (inactive).

For the molecule `O=[N+]([O-])c1ccc2cnn(CSP(=S)(c3ccccc3)c3ccccc3)c2c1`, the growth is 82.7% (inactive).

With `NC(=O)C(Cl)Cl`, the growth is 107% (inactive).

On to `CCN(CC)c1ccc(C=C2C(=O)NC(=S)NC2=O)cc1`, for which the growth is 97.4% (inactive).

As for `Clc1ccc(SSC(Cl)(Cl)Cl)cc1`, the growth is 103% (inactive).

On to `[O]=[Sn]([CH]1CCCCC1)[CH]1CCCCC1`, for which the growth was -92.5% (active).

With `ClCCN(CCCl)c1nc(Cl)c(C2CC(c3ccccc3)=NN2c2ccccc2)s1` (stereo unspecified), the growth was 102% (inactive).

For `CC(=O)C1CCC2C3CC=C4CC(OC(=O)Cc5ccc(N(CCCl)CCCl)cc5)CCC4(C)C3CCC12C` (stereo unspecified), the growth was 79.5% (inactive).

On to `Cc1ccccc1O`, for which the growth was 104% (inactive).

For `O=[N+]([O-])c1ccccc1N1CCNCC1`, the growth is 99.8% (inactive).

As for `CC(=O)Nc1ccc(C=C2C(=O)NC(=O)NC2=O)cc1`, the growth is 105% (inactive).

The next test relates to UACC-257 melanoma. Described as above. Particulars: 10 µM unless noted.
On to `ClCCN(CCCl)C(c1ccccc1)c1ccc(Cl)cc1` (stereo unspecified), for which the growth was 90.9% (inactive).

In the case of `CCCCn1cc(C(=O)/C(C#N)=C/c2cc3ccccc3nc2Cl)c2cc(OC)ccc21`, the growth is 98.5% (inactive).

In the case of `CCCCNCCc1ccccn1`, the growth is 94.5% (inactive).

On to `CC(=O)C1C(=O)N(C)C(=O)N(C)C1=O`, for which the growth was 98.6% (inactive).

On to `CC1(C)N=C(N)N=C(N)N1c1cccc(C(=O)Nc2cccc(S(=O)(=O)F)c2)c1`, for which the growth was 93.9% (inactive).

Turning to `C[C@]12CC[C@@H]3C4=C(CC[C@H]3[C@@H]1CC[C@@H]2O)CC(=O)CC4`, the growth is 92.8% (inactive).

As to `Oc1ccccc1OB(Oc1ccccc1O)N(CCCl)CCCl`, the growth was 84.4% (inactive).

For the molecule `NC(Cc1ccc2c(c1)OCO2)c1ccc2c(c1)OCO2` (stereo unspecified), the growth was 103% (inactive).

With `COc1ccc(-c2ccc(OC)c(OC)c2OC)cc1`, the growth was 43.2% (inactive).

With `CC[C@@]1(C2O[C@@H](C3O[C@@](O)(CC)[C@H](C)C[C@@H]3C)C[C@@H]2C)CC[C@H]([C@]2(C)CCC3(C[C@H](O)[C@@H](C)[C@@H]([C@H](C)[C@@H](OC)[C@H](C)C(=O)O)O3)O2)O1` (stereo partly specified), the growth is 20.7% (inactive).

Consider `CC1(C)N=C(N)N=C(N)N1c1ccc(CCCCc2ccc(S(=O)(=O)F)cc2)c(Cl)c1`, for which the growth is 30.9% (inactive).

Consider `COc1ccc(C2=NN(c3ccccc3)C(c3sc(N(CCCl)CCCl)nc3Cl)C2)cc1` (stereo unspecified), for which the growth was 89.7% (inactive).

Regarding `N#CC1c2ccccc2C=CN1C(=O)c1ccc(N(CCCl)CCCl)cc1` (stereo unspecified), the growth was 81.5% (inactive).

Consider `CSc1ccccc1NP1(=O)OCC(C)([N+](=O)[O-])CO1` (stereo unspecified), for which the growth is 106% (inactive).

As to `Cc1ccc(N)cc1[As]=[As]c1cc(N)ccc1C` (stereo unspecified), the growth is -97.3% (active).

Take `C/C(=N/OC(=O)N(C)C)c1cc(Cl)ccc1Cl`: the growth is 103% (inactive).

Regarding `CCC(C)[C@H]1O[C@]2(C=C[C@@H]1C)C[C@@H]1C[C@@H](C/C=C(\C)[C@@H](OC3C[C@H](OC)C(O[C@H]4C[C@H](OC)[C@@H](O)[C@H](C)O4)[C@H](C)O3)[C@@H](C)/C=C/C=C3\CO[C@@H]4[C@H](O)C(C)=C[C@@H](C(=O)O1)[C@]34O)O2` (stereo partly specified), the growth was -17.1% (active).

As to `CC1(C)N=C(N)N=C(N)N1c1ccc(CCCCc2ccc(S(=O)(=O)F)cc2)cc1`, the growth was 39.1% (inactive).

`Cc1ccc(C(=O)C2CN(C)CCC2(O)c2ccc(C)cc2)cc1` (stereo unspecified): the growth was 104% (inactive).

For the molecule `O=S(=O)(O)c1ccc(-c2ccc([As](=O)(O)O)cc2)cc1`, the growth is 93.6% (inactive).

`O=[N+]([O-])c1cc([N+](=O)[O-])c(Cl)c(Cl)c1Cl`: the growth is 20.4% (inactive).

Consider `C=CCC1(CC)C(=O)NC(=S)NC1=O`, for which the growth was 105% (inactive).

As for `C/C(=N/OC(=O)N(C)C)c1ccc(Cl)cc1Cl`, the growth was 101% (inactive).

As for `CCC[CH2][Sn]([CH2]CCC)([CH2]CCC)[O]C(=O)CC`, the growth is -94.2% (active).

Regarding `O=C(NCc1ccc([N+](=O)[O-])cc1)Nc1ccc(S(=O)(=O)F)cc1`, the growth is 83% (inactive).

As for `n1nc(-c2nonc2-c2nn[nH]n2)n[nH]1`, the growth is 100% (inactive).

For `CNC(=O)Oc1ccccc1-c1ccccc1`, the growth was 101% (inactive).

On to `CCCCOC(=O)c1ccccc1C(=O)O.CCCCOC(=O)c1ccccc1C(=O)O.[Cu+2]`, for which the growth was 110% (inactive).

With `O=[N+]([O-])c1ccc2cnn(CSP(=S)(c3ccccc3)c3ccccc3)c2c1`, the growth is 86.3% (inactive).

For `NC(=O)C(Cl)Cl`, the growth is 94.8% (inactive).

Take `CCN(CC)c1ccc(C=C2C(=O)NC(=S)NC2=O)cc1`: the growth is 91.3% (inactive).

For the molecule `Clc1ccc(SSC(Cl)(Cl)Cl)cc1`, the growth was 112% (inactive).

`[O]=[Sn]([CH]1CCCCC1)[CH]1CCCCC1`: the growth is -88.3% (active).

With `ClCCN(CCCl)c1nc(Cl)c(C2CC(c3ccccc3)=NN2c2ccccc2)s1` (stereo unspecified), the growth is 85.8% (inactive).

For `CC(=O)C1CCC2C3CC=C4CC(OC(=O)Cc5ccc(N(CCCl)CCCl)cc5)CCC4(C)C3CCC12C` (stereo unspecified), the growth is 116% (inactive).

With `Cc1ccccc1O`, the growth was 106% (inactive).

As to `O=[N+]([O-])c1ccccc1N1CCNCC1`, the growth is 94.4% (inactive).

Consider `CC(=O)Nc1ccc(C=C2C(=O)NC(=O)NC2=O)cc1`, for which the growth is 98.4% (inactive).
